Reference: PubChem BioAssay AID1159580 (chemical genetic matrix, 2015)
Values joined by “and” are separate entries in the source; they are usually repeats but may differ in a detail not shown here. Equal entries are not always repeated. Among all 5,500 compounds or so, about 2,000 (36%) were called active. Roughly 18% stayed inconclusive and do not appear here. No stated cut-off is given here; in the data, active means normalized growth mostly below about 0.91 (no sharp cut-off); inconclusive means no clear call, values can overlap the other calls; inactive means mostly above about 0.92. The list shows a part of the results.

Experiment: chemical genetic growth profiling, strain panel (AID 1159580);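 further: tested at 20 µM; growth read once vehicle control cultures reached saturation at 30 °C; 1 = growth at the plate median or of vehicle wells; lower values mean less growth of the strain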
Conditions: S. cerevisiae deletion strains, growth OD

Measured: normalized growth

NC(N)=NS(=O)(=O)c1ccc(N)cc1
inactive: locus YAL021C, strain ccr4, active compounds read low 0.976 | locus YAL026C, strain drs2, active compounds read low 0.991 | locus YAL030W, strain snc1, active compounds read low 0.979 | locus YBL061C, strain skt5, active compounds read low 0.991 | locus YBR009C, strain hhf1, active compounds read low 0.981 | locus YBR021W, strain FUR4, active compounds read low 1.02 | locus YBR023C, strain chs3, active compounds read low 0.981 | locus YBR171W, strain sec66, active compounds read low 0.994 | locus YBR229C, strain ROT2, active compounds read low 1.01 | locus YBR231C, strain swc5, active compounds read low 0.993 | locus YBR279W, strain paf1, active compounds read low 0.986 | locus YCL011C, strain gbp2, active compounds read low 0.981 | locus YCL016C, strain dcc1, active compounds read low 0.983 | locus YCL029C, strain bik1, active compounds read low 1 | locus YCL061C, strain MRC1, active compounds read low 1.01 | locus YCL069W, strain vba3, active compounds read low 0.991 | locus YCR088W, strain abp1, active compounds read low 0.992 | locus YDL005C, strain med2, active compounds read low 0.987 | locus YDL035C, strain GPR1, active compounds read low 1.02 | locus YDL040C, strain nat1, active compounds read low 0.975 | locus YDL074C, strain BRE1, active compounds read low 1.04 | locus YDL101C, strain DUN1, active compounds read low 1.02 | locus YDL134C, strain PPH21, active compounds read low 1.01 | locus YDL185W, strain tfp1, active compounds read low 1 | locus YDL192W, strain arf1, active compounds read low 0.996 | locus YDR001C, strain nth1, active compounds read low 0.99 | locus YDR069C, strain doa4, active compounds read low 0.986 | locus YDR101C, strain arx1, active compounds read low 0.995 | locus YDR137W, strain rgp1, active compounds read low 1.03 | locus YDR150W, strain NUM1, active compounds read low 1.02 | locus YDR159W, strain sac3, active compounds read low 0.992 | locus YDR162C, strain NBP2, active compounds read low 1.01 | locus YDR195W, strain ref2 0.934 | locus YDR297W, strain sur2, active compounds read low 0.984 | locus YDR318W, strain mcm21, active compounds read low 0.998 | locus YDR334W, strain swr1, active compounds read low 0.979 | locus YDR335W, strain msn5, active compounds read low 0.992 | locus YDR388W, active compounds read low 0.999 | locus YDR392W, strain spt3, active compounds read low 0.99 | locus YDR502C, strain sam2, active compounds read low 0.997 | locus YEL003W, strain gim4, active compounds read low 0.99 | locus YEL037C, strain rad23, active compounds read low 0.983 | locus YEL061C, strain CIN8 (second series), active compounds read low 0.974 | locus YEL061C, strain CIN8, active compounds read low 1.01 | locus YER015W, strain faa2, active compounds read low 0.985 | locus YER016W, strain bim1, active compounds read low 0.987 | locus YER110C, active compounds read low 0.993 | locus YER111C, strain swi4, active compounds read low 0.993 | locus YER155C, strain BEM2 (second series), active compounds read low 0.987 | locus YER155C, strain BEM2, active compounds read low 1.01 | locus YER167W, strain BCK2, active compounds read low 1 | locus YFR010W, strain ubp6, active compounds read low 0.99 | locus YGL078C, strain dbp3, active compounds read low 0.987 | locus YGL086W, strain mad1, active compounds read low 1.01 | locus YGL167C, strain pmr1, active compounds read low 0.987 | locus YGL173C, strain kem1, active compounds read low 0.988 | locus YGL227W, strain vid30, active compounds read low 0.974 | locus YGL240W, strain doc1, active compounds read low 0.997 | locus YGL248W, strain PDE1, active compounds read low 1.03 | locus YGL253W, strain hxk2, active compounds read low 0.986 | locus YGR078C, strain PAC10, active compounds read low 1.04 | locus YGR135W, strain pre9, active compounds read low 0.989 | locus YGR252W, strain gcn5, active compounds read low 0.963 | locus YHR013C, strain ard1, active compounds read low 0.961 | locus YHR027C, strain rpn1, active compounds read low 0.976 | locus YHR030C, strain SLT2, active compounds read low 1.01 and 0.978 | locus YHR079C, strain IRE1 (second series), active compounds read low 0.99 | locus YHR079C, strain IRE1, active compounds read low 0.97 | locus YHR094C, strain hxt1, active compounds read low 0.988 | locus YHR129C, strain ARP1, active compounds read low 1.02 | locus YHR142W, strain chs7, active compounds read low 0.988 | locus YHR200W, strain rpn10, active compounds read low 0.985 | locus YIL066C, strain RNR3, active compounds read low 1.03 | locus YIL073C, strain SPO22, active compounds read low 0.989 | locus YIL125W, strain kgd1, active compounds read low 0.989 | locus YIR030C, strain dcg1, active compounds read low 0.994 | locus YJL092W, strain hpr5, active compounds read low 0.991 | locus YJL095W, strain BCK1 (second series), active compounds read low 0.988 | locus YJL095W, strain BCK1, active compounds read low 1.05 and 0.986 | locus YJL115W, strain asf1, active compounds read low 0.966 | locus YJL129C, strain trk1, active compounds read low 0.984 | locus YJL134W, strain LCB3, active compounds read low 1 | locus YJL154C, strain vps35, active compounds read low 0.986 | locus YJL164C, strain tpk1, active compounds read low 0.984 | locus YJL166W, strain qcr8, active compounds read low 0.98 | locus YJL168C, strain set2, active compounds read low 0.996 | locus YJL187C, strain SWE1 (second series), active compounds read low 1.03 | locus YJL187C, strain SWE1, active compounds read low 0.989 | locus YJR043C, strain POL32, active compounds read low 1.05
